Eya2 phos inh = blocks the phosphatase activity of human Eya2; O00167; recombinant Eya2, OMFP fluorescence dephosphorylation (OMFP is methylfluorescein phosphate); Potency, µM (doses to about 76.9 µM), for inactives: at the highest dose activity, negative = inhibition, actives largely listed as inhibitors; hit rate 0.006% among 330,000; note: potency is the fitted concentration of half-maximal effect
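Eya2 protein (added as 0.2 uM solution) was preincubated with compound for 10 min at ambient temperature in 50 mM HEPES pH 7.5, 50 mM NaCl, 5 uM MgCl2, 0.05% BSA, 1 mM DTT. OMFP (added at 50 uM) then reacted 10 min; fluorescence read at 485/525 nm.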
mIDH1 inhibitor = blocks human mutant IDH1 R132H enzyme | O75874 | IDH1-R132H enzyme, NADPH consumption, diaphorase/resazurin fluorescence | Potency, µM (series often up to 76.6 µM), for inactives: top-dose activity change, negative = inhibition, usual class: inhibitors | hit rate 0.093% among 390,000; note: potency is the fitted concentration of half-maximal effect; nearly all actives have a fitted effect of over 65% in size
Target sequence (O75874 whole entry R132H, stated change not applied): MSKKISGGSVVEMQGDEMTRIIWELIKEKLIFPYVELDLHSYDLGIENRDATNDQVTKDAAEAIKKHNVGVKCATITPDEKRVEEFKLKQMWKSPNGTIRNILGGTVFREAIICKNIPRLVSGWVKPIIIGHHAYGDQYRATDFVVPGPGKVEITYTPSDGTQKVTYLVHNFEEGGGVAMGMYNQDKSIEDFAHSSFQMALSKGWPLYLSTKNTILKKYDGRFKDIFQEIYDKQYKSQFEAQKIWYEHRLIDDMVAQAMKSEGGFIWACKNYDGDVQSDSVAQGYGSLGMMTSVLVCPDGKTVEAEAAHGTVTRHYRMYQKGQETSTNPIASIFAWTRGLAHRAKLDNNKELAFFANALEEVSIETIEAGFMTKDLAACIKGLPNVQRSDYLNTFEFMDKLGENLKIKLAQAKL
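IDH1-R132H (0.5 ug/mL dispensed) in pH 7.5 Tris buffer was preincubated 30 min with compound, then given a substrate mix of 0.016 mM NADPH and 2 mM alpha-KG for 80 min at room temperature; remaining NADPH was read by diaphorase/resazurin fluorescence.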
TrxR1 substrate = substrates of rat thioredoxin reductase 1. O89049. purified TrxR1 substrate turnover, NADPH consumption readout. Potency, µM (highest dose often 114 µM), for inactives: at the top dose activity change, negative = substrate turnover. hit rate 0.01% among 390,000. AID 588456; note: potency is the fitted concentration of half-maximal effect; nearly all actives have a fitted effect of over 50% in size
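Rat TrxR1, dispensed at 90 nM, was prereduced with 400 uM NADPH (final) for 5 min at ~22 deg C, then incubated with compound 15 min before 400 uM selenite. A first-read NADPH fluorescence drop versus no-compound background flagged substrates.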
rTrxR1 inhibitor = blocks rat thioredoxin reductase 1 | O89049 | recombinant rTrxR1, NADPH fluorescence consumption, selenite substrate | Potency, µM (highest dose often 114 µM), inactives show at the highest dose activity change, negative = inhibition, hits mostly inhibitors | hit rate 1% among 390,000; note: potency is the fitted concentration of half-maximal effect; nearly all actives have a fitted effect of over 65% in size
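Rat TrxR1 (90 nM in the dispensed reagent) was pre-reduced with 400 uM NADPH for 5 min at room temperature, then incubated with compound for 15 min. After 400 uM selenite was added, NADPH fluorescence (Ex 340/Em 450 nm) was followed for 8 min.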
Coupling enz = coupling enzyme interference in Giardia aldolase counter-screen. coupling enzyme system counterscreen, AmpLite Red fluorescence. activity change, negative = inhibition, % at 58.2 µM, hits read low. hit rate 0.67% among 290,000. AID 2472; in the data active = activity change below about -30%
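Counterscreen of the coupled detection system alone, without aldolase: glyceraldehyde-3-phosphate coupling enzymes plus AmpLite Red readout. Compounds at 57.5 uM final, 10 min RT preincubation, 20 min RT reaction, fluorescence 525/598 nm.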
* marks the source's active call; other numbers are inactive results; ? = inconclusive; nt = not tested or not shown; [ ] = dose if it differs, or a comment. Sampled rows, rich in hits. Any-hit rate of the full collection: about 1.5%. Unless noted, calls come from the whole dose curve; as a rule, active = well fitted curve in the direction sought with a large enough effect; inconclusive = small, poorly fitted or top-dose-only effect, or another doubt; inactive = no such curve, though single readings can be large; an effect the other way counts as inactive or inconclusive. % is set by controls: 0 for no effect and ±100 for the full control effect.

SMILES	Eya2 phos inh	mIDH1 inhibitor	TrxR1 substrate	rTrxR1 inhibitor	Coupling enz
CCOc1cccc(CNc2ccc(O)cc2)c1OCc1ccc(Cl)cc1Cl	-5.7%	3.9%	0.7%[57.1 µM]	?	-50.1*
CC(=O)N(C1=C(Cl)C(=O)c2ccccc2C1=O)C1CCCCC1	-4.6%	33.6%	-8.1%[57.1 µM]	?	-87.5*
CC(C)C[C@H](NC(=O)[C@H](CC(C)C)NC(=O)[C@@H](Cc1c[nH]c2ccccc12)NC(=O)[C@H](Cc1ccccc1)NC(=O)[C@@H](Cc1c[nH]c2ccccc12)NC(=O)[C@H](CCC(N)=O)NC(=O)[C@H](CCC(N)=O)NC(=O)[C@@H]1CCCN1C(=O)[C@H](CCCCN)NC(=O)[C@@H]1CCCN1C(=O)[C@@H](CCCNC(=N)N)NC(=O)[C@@H]1CCCN1C(=O)CNC(=O)[C@H](CC(C)C)NC(=O)[C@H](CC(C)C)NC(=O)[C@H](Cc1ccc(O)cc1)NC(=O)CNC(=O)[C@H](C)NC(=O)[C@H](CO)NC(=O)[C@H](CC(N)=O)NC(=O)[C@H](CC(C)C)NC(=O)[C@@H](NC(=O)[C@H](Cc1c[nH]c2ccccc12)NC(=O)CN)[C@@H](C)O)C(N)=O	nt	nt	nt	nt	4.6
CCN1C(=O)/C(=C\C(=O)c2cccs2)c2cc(Br)ccc21	8.0%	-3.1%	-4.6%	17.8µM*	-0.6
CCOC(=O)C1=C(O)/C(=C/c2ccc(OCC(=O)O)c(OCC)c2)SC1=Nc1ccc(C)cc1	1.2%	?	-18.1%	-19.2%	-2.1
NC1=C(Cl)C(=O)c2ccc(S(N)(=O)=O)cc2C1=O	nt	16.6%	-16.0%	-58.0%	nt
O=c1c(CN2CCN(Cc3ccccc3)CC2)coc2ccc(Cl)cc12	-3.4%	2.8%	13.0%	22.4µM*	-1.7
CCCCS(=O)(=O)c1oc(-c2cccs2)nc1S(=O)(=O)c1ccc(F)cc1	nt	16.3%	11.7%	0.708µM*	nt
Cc1onc(C(=O)Nc2c(C)n(C)n(-c3ccccc3)c2=O)c1[N+](=O)[O-]	-9.1%	-2.7%	3.9%	1.7%	-31.4*
O=C(c1ccc(F)cc1)C(CN1CCOCC1)c1ccccc1 (centres undefined)	-2.5%	4.7%	-10.4%	56.2µM*	0.8
O=C(CCNc1ccccc1)c1cccc([N+](=O)[O-])c1	6.2%	2.7%	3.2%	1.58µM*	-1.6
O=C(O)CSc1cc(NS(=O)(=O)c2cccc([N+](=O)[O-])c2)c2ccccc2c1O	13.8%	8.0%	?	-5.0%	-40.4*
CNC[C@H](O)c1ccc(O)c(O)c1	8.9%	5.7%	1.4%[57.1 µM]	?	-33.9*
COc1ccc(Cn2c(-c3ccc(OC)cc3)nc3ccccc32)cc1	-4.4%	2.2%	1.9%	1.5%	0.8
Oc1ccc2ccccc2c1C=NC12CN3CCN(CN(C3)C1)C2	-0.6%	21.9%	?	-19.3%	-47.8*
O=C1C=CC(=O)N1CCCCCCN1C(=O)C=CC1=O	-15.7%	3.6%	5.8%	0.708µM*	5.7
CCN(CC)c1ccccc1/C=C/[n+]1ccc(CCCCI)c2ccccc21	nt	nt	-1.4%	?	nt
C=CCn1c(SCC(=O)NC2CCCC2)nc2scc(-c3ccco3)c2c1=O	-20.0%	1.6%	-3.2%	35.5µM*	0.4
O=C1c2c(O)cc(O)cc2O[C@H](c2ccc(O)c(O)c2)C1O (some centres undefined)	nt	nt	nt	nt	-1.8
CSc1oc(-c2ccc(F)cc2)nc1S(=O)(=O)c1ccc(Br)cc1	nt	16.1%	10.3%	19.3%	nt
CCCCCCCCCCCCCCCCOC[C@H](COP(=O)([O-])OCC[N+](C)(C)C)OC(=O)CCCCCCCC(=O)O	nt	nt	nt	nt	18.2
O=C(/C=C/c1cccnc1)/C=C/c1cccnc1	2.3%	0.0%	-12.2%	17.8µM*	-1.1
CCC1(c2ccccc2)NC(=O)NC1=O (centres undefined)	nt	nt	nt	nt	-5.1
CC(C)(C)n1ncc2c(=O)n(Cc3c(Cl)cccc3Cl)cnc21	nt	nt	-0.6%	6.2%	nt
N#CC(C#N)=C1c2cc(S(=O)(=O)NCCO)ccc2-c2ccc(S(=O)(=O)NCCO)cc21	-5.9%	7.7%	2.1%	3.55µM*	-26.6
SMILES	Eya2 phos inh	mIDH1 inhibitor	TrxR1 substrate	rTrxR1 inhibitor	Coupling enz
CN(C)CCNc1cc(N2CCN(C)CC2)ncn1	nt	nt	-1.9%	4.3%	nt
Cc1sc2ccccc2[n+]1Cc1ccccc1	nt	nt	7.4%	1.8%	nt
C[C@H]1Cc2c(-c3ccccc3)nc3c(c2CO1)CN(C(=O)c1cc(I)ccc1F)CC3	nt	nt	nt	nt	2.1
CCOc1ccc(C(=O)NC2C(=O)N3C(C(=O)O)=C(COC(C)=O)CSC23)cc1OCC (centres undefined)	5.2%	7.1%	-5.5%	56.2µM*	nt
CCCCC(=O)N1C/C=C\C(c2ccc(OC)cc2)N(Cc2ccc(F)cc2)C(=O)C1Cc1ccccc1 (centres undefined)	nt	nt	-10.1%	-0.8%	-5.2
CCOc1ccc(NC(=O)c2nc(SCc3ccccc3F)ncc2Cl)cc1	nt	nt	1.6%	17.7%	nt
O=c1cc(CO)oc(C(Nc2ccccn2)c2ccccc2Cl)c1O (centres undefined)	10.8%	-13.7%	-5.8%	-13.7%	0.6

Screening data as filed in PubChem BioAssay.
